From PubChem BioAssay
The list is not random: actives were taken first. Their share in the collection is about 2.9%.
Fam108B counter – counter-screen for RBBP9 inhibitors: inhibitors of mouse Fam108B; recombinant Fam108B, FP-Rh probe fluorescence polarization; inhibition, % at 9.51 µM; 0.33% of 300,000 active; AID 1947;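 active = inhibition above the screen mean inhibition plus 3 SD, computed separately per campaign, cut at about 18% in these data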;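 also: inhibitors lower polarization as less probe binds the enzyme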
PAFAH2 FP inh – inhibitors of human PAFAH2; Q99487; inhibition, % at 3.39 µM; recombinant PAFAH2, FP-rhodamine activity probe, fluorescence polarization; AID 492956; 0.99% of 340,000 active;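 active = inhibition above the mean over all tested compounds plus 3 SD, cut at about 30% in these data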;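 also: inhibitors block probe labeling of enzyme so polarization drops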
PAFAH1B3 FP inh – blocks human PAF acetylhydrolase 1B catalytic subunit 3; Q15102; recombinant PAFAH1B3, FP-rhodamine probe, fluorescence polarization; inhibition, % at 3.39 µM; 0.28% of 340,000 active;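 active = inhibition above the screen-wide average of all tested compounds plus 3 SD, cut at about 25% in these data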
PME-1 primary – blocks human protein phosphatase methylesterase 1; recombinant PME-1, FP-Rh probe fluorescence polarization; inhibition, % at 5.9 µM; 0.53% of 320,000 active; AID 2130;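 active = inhibition above the campaign mean of all compounds plus 3 SD, cut at about 26% in these data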;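 also: competitive labeling of PME-1 active site by serine hydrolase directed probe; inhibitors block probe labeling so polarization falls and inhibition rises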
PAFAH1B2 FP inh – blocks human PAF acetylhydrolase 1b catalytic subunit 2; AID 492953; 1.2% of 340,000 active; recombinant PAFAH1B2, FP-rhodamine activity probe, fluorescence polarization; inhibition, % at 3.39 µM;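 active = inhibition above the mean of all tested compounds plus 3 SD, cut at about 24% in these data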
Target sequence (P68402 whole entry, looked up): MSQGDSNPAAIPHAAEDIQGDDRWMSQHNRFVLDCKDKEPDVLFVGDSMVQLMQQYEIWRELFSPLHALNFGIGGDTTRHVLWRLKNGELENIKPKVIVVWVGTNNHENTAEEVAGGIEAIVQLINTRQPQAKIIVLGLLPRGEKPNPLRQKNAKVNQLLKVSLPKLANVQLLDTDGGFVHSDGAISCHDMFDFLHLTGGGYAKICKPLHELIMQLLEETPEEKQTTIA
pPAFAH inh – inhibitors of human plasma PAF acetylhydrolase (pPAFAH) | Q13093 | inhibition, % at 3.39 µM | 1.5% of 330,000 active | recombinant pPAFAH, FP-rhodamine probe fluorescence polarization;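 active = inhibition above the mean inhibition across the screen plus 3 SD, cut at about 25% in these data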;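 also: inhibitors block binding of the rhodamine activity-based probe so polarization drops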
Target sequence (Q13093 whole entry, looked up): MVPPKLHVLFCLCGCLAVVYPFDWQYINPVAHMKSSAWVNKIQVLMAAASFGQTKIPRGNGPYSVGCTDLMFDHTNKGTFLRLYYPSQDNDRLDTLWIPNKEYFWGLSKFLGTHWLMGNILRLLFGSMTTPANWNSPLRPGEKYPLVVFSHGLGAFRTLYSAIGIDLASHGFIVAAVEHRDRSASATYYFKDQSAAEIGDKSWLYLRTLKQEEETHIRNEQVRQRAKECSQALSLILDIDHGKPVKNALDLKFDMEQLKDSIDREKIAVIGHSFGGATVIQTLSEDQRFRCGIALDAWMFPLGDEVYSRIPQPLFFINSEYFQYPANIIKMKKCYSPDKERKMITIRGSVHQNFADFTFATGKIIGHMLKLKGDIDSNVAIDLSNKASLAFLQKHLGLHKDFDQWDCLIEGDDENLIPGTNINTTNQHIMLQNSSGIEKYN
Fam108b inh conf – confirmation of mouse Fam108b serine hydrolase inhibitors; recombinant Fam108b, FP-Rh probe fluorescence polarization; shares compounds with Fam108B counter; 44% of 930 active; inhibition, % at 9.51 µM; AID 1978;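 active = inhibition above a limit from the primary screen, the mean over all compounds plus 3 SD, cut at about 19% in these data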;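 also: inhibitors free the probe so polarization falls as inhibition rises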
Fam108b inh – inhibits mouse Fam108b in gel-based ABPP. 44% of 260 active. shares compounds with Fam108B counter. recombinant Fam108b, fluorophosphonate probe. inhibition, % at 20 µM; in the data active = inhibition above about 40%
Each line names hits and unclear results; the compound was inactive in the other large screens (follow-up assays come after a bar, where shown).

Fc1ccc(/C=C\c2nccc3c2[nH]c2ccccc23)cc1	Fam108B counter 19 | Fam108b inh conf inactive
COc1ccc(-c2nc(-c3ccccc3)c(-c3cc([N+](=O)[O-])ccc3C)[nH]2)cc1OC	none
CC(C)n1nnnc1SCC(=O)NCc1ccco1	none
COc1cccc(CC(=O)OCC(=O)NC2(C#N)CCCC2)c1	none (no result: Fam108B counter)
Cc1cc(C)cc(Nc2nc(-c3ccc(S(=O)(=O)N4CCCC4)cc3)cs2)c1	Fam108B counter 24 | Fam108b inh conf inactive
CN(C)S(=O)(=O)c1ccc(N2CCOCC2)c(C(=O)NCc2ccc3c(c2)OCO3)c1	none (no result: Fam108B counter)
COc1ccc(NC(=S)Nc2ccc3nsnc3c2)cc1	Fam108B counter 29, PAFAH2 FP inh 41, PAFAH1B3 FP inh 66, PME-1 primary 36 | Fam108b inh conf 40 | Fam108b inh 55
Cc1ccc(S(=O)(=O)Nc2cc(=O)[nH]c(SCc3ccc(Cl)cc3)n2)cc1	none
Cc1ccc(F)cc1NC(=O)CN1C(=O)NC(C)(c2ccc3c(c2)OCCO3)C1=O (stereo not given)	none (no result: Fam108B counter)
O=[N+]([O-])c1ccc(O)c(Nc2ncnc3ccc(Br)cc23)c1	Fam108B counter 20, PME-1 primary 32 | Fam108b inh conf inactive
N=c1c(S(=O)(=O)c2ccccc2)cc2c(=O)n3ccccc3nc2n1CCCN1CCOCC1	none
N#CC1(NC(=O)COC(=O)c2cc([N+](=O)[O-])ccc2N2CCCC2)CCCCC1	none
COc1cc(/C=N/NC(=O)c2ccc(CSc3nc4ccccc4[nH]3)cc2)ccc1O	Fam108B counter 24 (no result: PAFAH2 FP inh, PAFAH1B3 FP inh, PAFAH1B2 FP inh) | Fam108b inh conf inactive
CCOP(=O)(NC(c1ccccc1)c1nc2ccccc2[nH]c1=O)OCC (stereo not given)	none
CSc1nc(NCCN(C)C)c2sc3nc(-c4ccco4)c4c(c3c2n1)CCC4	none (no result: Fam108B counter, PME-1 primary, pPAFAH inh)
O=C(COC(=O)c1ccccc1OCc1ccc(Cl)cc1)NC1CC1	none
Cc1sc2ncnc(N/N=C/c3ccccc3O)c2c1C	Fam108B counter 19 | Fam108b inh conf inactive
Cn1c(N)c(S(=O)(=O)N2CCN(c3cccc(Cl)c3)CC2)c(=O)n(C)c1=O	none
c1cc(-c2cc3cc4c(cc3cn2)OCO4)cs1	none (no result: Fam108B counter, PME-1 primary)
CC(C)CN(Cc1cc(=O)oc2cc(-c3ccccc3)c(O)cc12)CC(C)C	Fam108B counter 42 | Fam108b inh conf 19
CC(C)(C)NC(=O)NC(=O)COC(=O)Cn1cnc2ccccc2c1=O	none
NS(=O)(=O)c1ccc(NC2=CC(=O)C(=O)c3ccccc32)cc1	Fam108B counter 20 | Fam108b inh conf 32 | Fam108b inh inactive
Cc1nc2ccccc2n1CCOc1ccc(F)cc1	none (no result: Fam108B counter, PME-1 primary, pPAFAH inh)
CCOC(=O)CSc1nc2sc3c(c2c(=O)[nH]1)CC(C)(CC)OC3 (stereo not given)	none
CCOc1cc(-c2nc(-c3ccccc3)c(-c3cc([N+](=O)[O-])ccc3C)[nH]2)ccc1O	Fam108B counter 21 | Fam108b inh conf inactive
CC(C)=CCc1c(O)cc2c(c1O)C(=O)CC(c1ccccc1)O2 (stereo not given)	none
O=C(NCC1(N2CCCCC2)CCCCC1)C1CC(=O)N(c2ccc3c(c2)OCCO3)C1 (stereo not given)	none
N#C/C(=C(/O)c1cc2ccccc2o1)c1nc2ccccc2s1	Fam108B counter 22 | Fam108b inh conf 21
Cc1ccc(OCCCCNC(C)c2ccccc2)c(C)c1 (stereo not given)	none
O=C(CSc1nnc(NC2CCCCC2)s1)Nc1ccc2c(c1)C(=O)c1ccccc1C2=O	Fam108B counter 42 | Fam108b inh conf inactive
CCOC(=O)c1sc2nc(C)cc(C)c2c1N	none
CC(C)Nc1nnc(SCC(=O)Nc2ccc3c(c2)C(=O)c2ccccc2C3=O)s1	Fam108B counter 30, PME-1 primary 57 | Fam108b inh conf inactive
O=[N+]([O-])c1ccc(O)c(-c2nc(-c3ccccc3)c(-c3cccs3)[nH]2)c1	Fam108B counter 26 | Fam108b inh conf inactive
CN(Cc1ccccc1)C(=O)c1cc(S(=O)(=O)N2CCOCC2)cn1C	none
O=S(=O)(c1ccccc1)N1CCN=C1SCc1ccccc1Cl	none
CC(C)N(C(=O)Nc1ccc2nsnc2c1)C(C)C	Fam108B counter 55, PME-1 primary 32 (no result: PAFAH2 FP inh, PAFAH1B3 FP inh, PAFAH1B2 FP inh) | Fam108b inh conf 33 | Fam108b inh inactive
CCOc1ccc(NC(=S)Nc2ccc3nsnc3c2)cc1	Fam108B counter 80, PAFAH2 FP inh 52, PAFAH1B3 FP inh 54, PME-1 primary 52, PAFAH1B2 FP inh 34 | Fam108b inh conf 25
Cc1cccc(Nc2nc(-c3ccc(O)cc3O)cs2)n1	Fam108B counter 21 | Fam108b inh conf inactive
C=CCn1c(SCC(=O)NC2CC2)nnc1C1CC1	none
CCOc1ccc(C2Nc3cccc4cccc(c34)N2)cc1OC	Fam108B counter 25 | Fam108b inh conf inactive
CCOc1cc(C2Nc3cccc4cccc(c34)N2)ccc1O	Fam108B counter 63, PAFAH2 FP inh 41, PAFAH1B3 FP inh 40, PAFAH1B2 FP inh 27 | Fam108b inh conf 24
O=C(Cc1ccc(NS(=O)(=O)c2ccc(Cl)c(Cl)c2)cc1)NCCN1CCOCC1	none (no result: Fam108B counter, PME-1 primary, pPAFAH inh)
O=c1[nH]c(-[n+]2ccc3ccccc3c2)c(/C=N/N=C(\[O-])c2ccccc2)s1	Fam108B counter 18 | Fam108b inh conf inactive
COc1ccc(OC)c(S(=O)(=O)CC(=O)c2cc3ccc(OC)cc3oc2=O)c1	none
COc1ccccc1CC(=O)NNS(=O)(=O)c1ccc([N+](=O)[O-])cc1	Fam108B counter 21 | Fam108b inh conf inactive
COc1ccccc1CNC(=O)CNCCc1ccc(OC)c(OC)c1	none
COC(=O)c1ccc(N2C(=O)C3C4C=CC(CC4)C3C2=O)cc1 (stereo not given)	none
Cc1ccc(-c2csc3nc(C(C)C)oc(=O)c23)c(C)c1	Fam108B counter 67 | Fam108b inh conf 66 | Fam108b inh 50
Oc1ccc(C=NNc2ccnc3cc(Cl)ccc23)c(O)c1O	none (no result: Fam108B counter, PAFAH2 FP inh, PAFAH1B3 FP inh, PME-1 primary, PAFAH1B2 FP inh, pPAFAH inh) | Fam108b inh 80
O=C(O)Cc1cc(=O)[nH]n(-c2ccccc2)c1=O	none (no result: Fam108B counter, PME-1 primary, pPAFAH inh)
O=C(NCCN1CCOCC1)c1cccc(S(=O)(=O)Nc2cc(Cl)ccc2Cl)c1	none (no result: Fam108B counter, PME-1 primary, pPAFAH inh)
CCCCSc1nc(O)c(C2OC(=O)c3c2ccc(OC)c3OC)c(=O)n1-c1ccccc1 (stereo not given)	none
CC(C)(C)N1C(=O)Cc2c1nc(N)c1c(N)nc(N3CCCCC3CO)c(C#N)c21 (stereo not given)	Fam108B counter 40 | Fam108b inh conf 90
Cc1ccc(/C=C\c2nccc3c2[nH]c2ccccc23)cc1	Fam108B counter 24 | Fam108b inh conf inactive
Cc1c(O)ccc(C=NNc2nc(-c3cccnc3)nc3ccccc23)c1O	none (no result: Fam108B counter, PAFAH2 FP inh, PAFAH1B3 FP inh, PME-1 primary, PAFAH1B2 FP inh, pPAFAH inh) | Fam108b inh 60
CCOC(=O)c1ccc(NC2=CC(=O)C(=O)c3ccccc32)cc1	Fam108B counter 19, PAFAH2 FP inh 38, PAFAH1B3 FP inh 58 | Fam108b inh conf 30 | Fam108b inh inactive
